# Screens deposited in PubChem by National Center for Advancing Translational Sciences (NCATS).
# DT40 TDP1 no CPT: qHTS for Inhibitors of human tyrosyl-DNA phosphodiesterase 1 (TDP1): qHTS in cells in absence of CPT; DT40 Tdp1-/- hTDP1 cells, no CPT, ATP luminescence, 48 h; Potency, µM (top dose mostly 46.2 µM), for inactives: at the top dose activity change, negative = growth inhibition, hits mostly inhibitors; 420,000 compounds, 15% hits; AID 686978, 2013; note: % is set by controls: 0 for no effect and ±100 for the full control effect; nearly all actives have a fitted effect of over 55% in size
#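 DT40 Tdp1-/-;hTDP1 cells, no CPT (DMSO vehicle only), 400 cells/well; compounds pin-transferred; ≥48 hr, 37 °C; CellTiter-Glo 30 min RT dark, luminescence read.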
# HT1080-NT tox: kills 2HG-producing HT-1080-NT fibrosarcoma cells; AID 686970; 360,000 compounds, 1.6% hits; Potency, µM (titrated, usually from 46.1 µM), inactives show at the highest dose activity, negative = less viability, actives largely listed as cytotoxic; HT-1080-NT fibrosarcoma viability, CellTiter-Glo ATP luminescence, 48 h;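 note: NT is the 2HG producing partner of a matched IDH1 knockdown line; 0% = DMSO-treated cells and -100% = media-only wells without cells; nearly all actives have a fitted effect of over 55% in size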
#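 A 48-hour cytotoxicity screen used HT-1080-NT cells plated 2 hours before compound delivery. ATP-based CellTiter-Glo luminescence measured viability, normalized to DMSO and no-cell controls.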
# DT40 TDP1 CPT: DT40-hTDP1 cell growth loss with CPT | 420,000 compounds, 12% hits | Potency, µM (titrated, usually from 46.2 µM), without a hit: at the top dose activity change, negative = growth inhibition, most hits filed as inhibitors | chicken DT40 Tdp1-/-;hTDP1 cells + 20 nM CPT, ATP luminescence, 48 h; note: % is set by controls: 0 for no effect and ±100 for the full control effect; nearly all actives have a fitted effect of over 55% in size
#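 Chicken DT40 Tdp1-/- cells stably complemented with human TDP1 were seeded at 400 cells/well in medium containing 20 nM camptothecin, exposed to pin-transferred compounds, and grown at 37 °C for at least 48 hr. Viability was read as ATP luminescence.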
# HepG2 tox: counter-screen for TGF-b inhibitors: cytotoxicity in HepG2 cells; HepG2 CAGA-GFP viability, ATP luminescence, 18 h; Potency, µM (top dose mostly 46.1 µM), for inactives: at the top dose activity change, negative = cytotoxicity, hits mostly cytotoxic; 410,000 compounds, 0.76% hits
#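 HepG2 CAGA-GFP cells (1000/well, DMEM with 1% FBS) received compound, then TGF-beta at 500 pg/mL final, and were incubated 18 hours at 37 degrees C. Viability was read by CellTiter-Glo luminescence. Media-only wells were set as complete cell-killing and DMSO as no toxicity.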
# TGFb inhibitor: inhibitors of TGF-b signaling; HepG2 CAGA-GFP TGF-b/SMAD3 reporter, GFP fluorescence, 18 h; TGF-beta stimulated, 500 pg/mL final; Potency, µM (highest dose often 46.1 µM), inactives show at the top dose activity, negative = inhibition, actives largely listed as inhibitors; 410,000 compounds, 1.2% hits; AID 588855; note: % is set by controls: 0 for no effect and ±100 for the full control effect; nearly all actives have a fitted effect of over 65% in size
#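 First, reporter cells (HEPG2 CAGA-GFP) rested 2 h at 37 degrees C. Next, compounds were pinned in and TGF-beta added to 500 pg/mL final. After 18 h, GFP was imaged per cell and summed per well.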
# HT1080 IDH1KD tx: toxicity to HT-1080 IDH1 knockdown cells (counter line); HT-1080 IDH1 knockdown viability, ATP luminescence, 48 h; Potency, µM (series often up to 46.1 µM), for inactives: top-dose activity, negative = toxicity, actives largely listed as cytotoxic; 360,000 compounds, 2% hits; AID 686971;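 note: 0% = DMSO wells and -100% = cell-free medium wells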
#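 IDH1KD HT-1080 cells, 750/well, RPMI + 5% FBS; compound pinned after 2 h settling; 48 h, 37 °C; CellTiter-Glo luminescence; % activity normalised to DMSO and no-cell wells; curves fitted, classed by r2 and efficacy.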
# Numbers without * were called inactive; ? = inconclusive; . = not tested or not shown; ! = not active in a repeat; [ ] = dose if it differs, or a comment. In the library only some 17% were active in any assay of this set; here they are far more common. Calls come from the whole dose curve; as a rule, active = well fitted curve in the direction sought with a large enough effect; inconclusive = small, poorly fitted or top-dose-only effect, or another doubt; inactive = no such curve, though single readings can be large; an effect the other way counts as inactive or inconclusive. Potency is the fitted concentration of half-maximal effect.
SMILES,DT40 TDP1 no CPT,HT1080-NT tox,DT40 TDP1 CPT,HepG2 tox,TGFb inhibitor,HT1080 IDH1KD tx
COc1ccccc1CN1CCN(C(=O)c2cccc3ccccc23)CC1,?,3%,-11%,-40%,-25%,1%
CCCOc1ccc(C(F)(F)F)cc1NC(=O)c1cc(C)on1,7%,1%,-6%,-8%,5%,1%
O=C(Nc1ccccc1C(=O)NCc1cccnc1)c1ccccc1F,23%,6%,-5%,7%,-3%,-3%
CCN(CC)S(=O)(=O)c1ccc(N2CCOCC2)c(NC(=O)c2cc(C)cc(C)c2)c1,18µM*,-1%,7.3µM*,-42%,-5%,-10%
O=C(COC(=O)c1cc(S(=O)(=O)N2CCOCC2)ccc1F)Nc1ccccc1C(F)(F)F,-11%,3%,-12%,3%,5%,1%
O=S(=O)(c1ccc(F)cc1)N1CCN(Cc2cc3c(cc2Br)OCCO3)CC1,?,-3%,?,-4%,-28%,-1%
O=C1C2C(c3cccc(/C=C/c4ccccc4)c3)CC=CC2C(c2ccc3ccccc3c2)N1Cc1ccccc1 (centres undefined),16µM*,5%,?,-2%,?,11%
CCCOc1ccc(/C=C/C(=O)N2CCOCC2)cc1,2%,4%,3%,13%,5%,9%
COc1nn(CC(=O)N2N=C(C)CC2(O)C(F)(F)F)cc1[N+](=O)[O-] (centres undefined),-4%,1%,-20%,9%,-17%,5%
Cc1cc(NC(=O)c2cccnc2)ccc1NC(=O)c1cc2ccccc2o1,10µM*,0%,13µM*,-29%,?,1%
CC(C)(C)NC[C@@H](O)COc1nsnc1N1CCOCC1,3%,.,0%,.,.,.
OC[C@@H]1[C@@H](c2ccc(Cl)cc2)C(c2ccccc2)=NN1c1ccccc1,16µM*,?,?,-116%,?,?
O=C(CNC(=O)c1cccc(F)c1)N/N=C/c1cc(Br)ccc1OCc1ccccc1,?,-26%,?,-32%,-37%,-16%
Cc1cccc(N2CCN(S(=O)(=O)c3ccc4c(c3)NC(=O)C(C)S4)CC2)c1C (centres undefined),?,?,21µM*,0%,16µM*,?
O=C(COC(=O)c1ccccn1)Nc1ccc(S(=O)(=O)N2CCOCC2)cc1,-7%,8%,-4%,22%,-1%,1%
O=C(CCCCn1c(=O)[nH]c2ccsc2c1=O)N1CCN(c2cccc(Cl)c2)CC1,13µM*,.,16µM*,-24%,?,.
Cc1ccc(NC2=NC3(CCCCC3)N=C(N)N2)c(C)c1,?,?,23µM*,-19%,17%,11µM*
O=C(CNc1cc(S(=O)(=O)N2CCOCC2)ccc1NCC1CCCO1)Nc1cccc(F)c1 (centres undefined),-21%,-2%,-24%,-33%,8%,-4%
CCN(CC(=O)NCc1cccs1)C(=O)C(c1ccccc1)c1ccccc1,-25%,-2%,?,-6%,-16%,-5%
COc1ccc(Nc2cc(C(=O)NCCCN3CCN(c4ccccc4F)CC3)c3ccccc3n2)c(OC)c1,16µM*,.,?,-44%,11µM*,.
Cc1cccc(CNC(=O)c2ccc3nc(Cc4ccccc4)oc3c2)c1,23µM*,.,21µM*,-34%,-3%,.
CC(C)Oc1ccc(CNC(=O)CC(c2ccccc2)c2cc(Cl)ccc2O)cc1 (centres undefined),?,?,?,16µM*,?,?
O=S(=O)(Nc1ccc2c3c(cccc13)CC2)c1ccccc1,13µM*,-9%,?,-31%,?,-4%
N#Cc1ccc(CSc2nnc(NC(=O)CCc3nc4ccccc4c(=O)[nH]3)s2)cc1,-3%,4%,5%,1%,5%,3%
Oc1cc2c(cc1C(c1ccc(Cl)c(Cl)c1)N1CCCC1)OCO2 (centres undefined),23µM*,?,?,-39%,?,?
SMILES,DT40 TDP1 no CPT,HT1080-NT tox,DT40 TDP1 CPT,HepG2 tox,TGFb inhibitor,HT1080 IDH1KD tx
CS(=O)(=O)c1ccc(C(=O)NC2CCCc3ccccc32)cc1 (centres undefined),-9%,11%,2%,1%,1%,19%
Cc1cc(C)c2c(=O)cc(C(=O)NCc3ccc(S(N)(=O)=O)cc3)oc2c1,?,.,8%,7%,28%,.
CCc1cc(C(=O)Nc2cc(S(=O)(=O)N(CC)CC)ccc2N2CCOCC2)sc1C,?,-2%,21µM*,-8%,?,-13%
Fc1ccc(Cn2nnnc2C(c2cccs2)N2CCN(C3CCCCC3)CC2)cc1 (centres undefined),16µM*,0%,15µM*,-36%,-22%,-1%
C=CCn1c(SCn2nnc3ccccc3c2=O)nnc1C1CCCCC1,-18%,-1%,2%,-7%,15%,10%
CC(N)c1csc(Nc2ccc(C(=O)c3ccccc3)cc2)n1 (centres undefined),?,?,?,-16%,-9%,-29%
CCOc1ccc(/C=C/c2nc(C#N)c(N3CCN(CC)CC3)o2)cc1,5.8µM*,.,6.5µM*,-22%,-9%,.
COc1ccccc1C(=O)N1CCN(Cc2c[nH]c3ccccc23)CC1,16µM*,10%,15µM*,-18%,-22%,13%
C=COC(=O)NC1CCc2cc(OC)c(OC)c(OC)c2-c2ccc(SC)c(=O)cc21 (centres undefined),0.016µM*,0.18µM*,0.026µM*,-33%,?,?
Cc1ccc(C)c(Nc2nn3c(=O)c4ccc(C(=O)N(C)Cc5ccccc5)cc4nc3s2)c1,21µM*,.,9.2µM*,-27%,?,.
Cc1ccc(NC(=O)C2CCN(S(=O)(=O)c3cc([N+](=O)[O-])ccc3Cl)CC2)nc1,15µM*,?,16µM*,-14%,?,?
Cc1ccc(Oc2c(C(F)(F)F)oc3c(CN4CCCCC4C)c(O)ccc3c2=O)cc1 (centres undefined),26µM*,.,?,-36%,?,.
